Data reported in PubChem BioAssay AID485272 (The Scripps Research Institute Molecular Screening Center, 2010).
Among all 330,000 compounds or so, about 1,300 (0.39%) were called active.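 The calls were made as follows: active = percent inhibition above a cutoff equal to the mean of all tested compounds plus 3 SD (cut at about 15% in these data); inactive = the rest.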 For the sample, actives were picked, then their nearest neighbours and some compounds at random.

target: Protein-arginine deiminase type-4 (Homo sapiens) (UniProt Q9UM07); assay: human PAD4 inhibitors, primary screen, biochemical, fluorescence polarization, 1536-well format (AID 485272); conditions: recombinant PAD4, RCA probe fluorescence polarization; at 6.36 µM; active compounds read high;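 also: 0% = PAD4 with RCA probe and DMSO and 100% = probe without PAD4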
Sequence (Q9UM07 whole entry, looked up): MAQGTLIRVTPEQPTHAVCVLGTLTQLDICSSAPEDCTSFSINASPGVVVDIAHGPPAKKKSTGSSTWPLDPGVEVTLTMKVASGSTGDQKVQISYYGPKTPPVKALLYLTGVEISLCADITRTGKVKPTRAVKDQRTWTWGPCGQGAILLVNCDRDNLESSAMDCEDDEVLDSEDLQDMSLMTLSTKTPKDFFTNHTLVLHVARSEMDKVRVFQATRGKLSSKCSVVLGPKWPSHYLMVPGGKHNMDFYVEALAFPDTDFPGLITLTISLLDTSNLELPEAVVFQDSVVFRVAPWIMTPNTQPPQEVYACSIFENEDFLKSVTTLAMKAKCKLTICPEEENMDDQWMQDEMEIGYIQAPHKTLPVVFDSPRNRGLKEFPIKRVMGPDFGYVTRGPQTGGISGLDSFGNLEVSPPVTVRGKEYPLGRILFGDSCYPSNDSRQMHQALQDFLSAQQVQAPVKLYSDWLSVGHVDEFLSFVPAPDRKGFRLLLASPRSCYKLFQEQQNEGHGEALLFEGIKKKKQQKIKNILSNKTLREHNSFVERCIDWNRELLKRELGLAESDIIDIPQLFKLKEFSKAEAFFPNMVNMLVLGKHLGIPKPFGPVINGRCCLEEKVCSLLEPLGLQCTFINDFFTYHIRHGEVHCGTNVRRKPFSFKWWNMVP

Row | Structure (SMILES) | inhibition
1 | c1ccc2c(C[n+]3csc4ccccc43)cccc2c1 | 58.5% (active)
2 | Cc1cc(N=Nc2ccc3ccccc3c2)ccc1O | 1.91% (inactive)
3 | Cc1cc(NS(=O)(=O)c2ccc(NC(=S)NC(=O)c3ccc(F)cc3Cl)cc2)no1 | -2.99% (inactive)
4 | COc1ccccc1OCCCCCCN1CCN(C)CC1 | -0.69% (inactive)
5 | COCCOC(=O)c1sc(=S)n(CCOC)c1N | 40.9% (active)
6 | COc1ccc(C2(O)C(=O)Nc3ccccc32)cc1 (stereo not given) | 0.37% (inactive)
7 | Cc1c(NC(=O)Nc2ccccc2Cl)sc(=S)n1C | -3.79% (inactive)
8 | CC(NC(=O)c1ccc(Cl)cc1)C(=O)N1CCCCC1 (stereo not given) | -2.13% (inactive)
9 | Nc1cc(N)nc(SCc2cccc(F)c2)n1 | -6.07% (inactive)
10 | CCOC(=O)Cn1nnnc1C | -0.83% (inactive)
11 | COC(=O)CCCC1=CC2=CC(=O)C(C)(OC(=O)c3cccs3)C(=O)C2=CN1CC(C)C (stereo not given) | -1.01% (inactive)
12 | O=S(=O)(Cc1cc(Cl)nc(-c2cccnc2)n1)c1ccccc1 | -1.95% (inactive)
13 | O=C(NC(=S)Nc1cc(C(F)(F)F)ccc1N1CCOCC1)c1ccc(-c2cccc(Cl)c2)o1 | -0.46% (inactive)
14 | Cc1nc2ccccc2nc1N/N=C/c1ccc(O)cc1O | -3.07% (inactive)
15 | CS(=O)(=O)N(CC(=O)N1CCN(c2ccc(F)cc2)CC1)C1CCCCC1 | -2.55% (inactive)
16 | N#CC1=C(N)C(C#N)(C#N)[C@H](c2ccsc2)[C@H]2COCC=C12 | -0.34% (inactive)
17 | O=C1Nc2ccccc2C12Nc1ccccc1S2 (stereo not given) | 21.3% (active)
18 | CCCCCNC(=O)Cc1ccc(OC)cc1 | 1.91% (inactive)
19 | O=C(NC1CCCCC1)c1ccc(-c2ccc(Cl)cc2)o1 | 0.31% (inactive)
20 | O=C1CCN(Cc2ccc([N+](=O)[O-])cc2)CCN1[C@H](CO)Cc1ccccc1 | -1.9% (inactive)
21 | Cc1nc2ccccc2nc(C)c1=NOCc1ccc(Cl)cc1Cl | -3.19% (inactive)
22 | COc1ccc(S(=O)(=O)N2CCOCC2)cc1NC(=O)COc1ccccc1 | 6.68% (inactive)
23 | CCOc1ccc(C(c2c(C)[nH][nH]c2=O)c2c(C)[nH][nH]c2=O)cc1OCC | -2.1% (inactive)
24 | CC(=O)Oc1ccccc1C(=O)Nc1ncc([N+](=O)[O-])s1 | 21.3% (active)
25 | O=S(=O)(Nc1ccc(O)c2ccccc12)c1ccc(OC(F)(F)F)cc1 | 20.5% (active)
26 | CSc1ccc(/C=C2\NC(=O)NC2=O)cc1 | -0.37% (inactive)
27 | COC(=O)CCCC1=CC2=CC(=O)C(C)(OC(=O)c3cccs3)C(=O)C2=CN1c1cccc(C#N)c1 (stereo not given) | 4.64% (inactive)
28 | Clc1ccc(C2=CSC3=Nc4cccc5cccc(c45)N23)cc1 | 15.1% (active)

Row | Structure (SMILES) | inhibition
29 | O=C(NNC(=O)c1cccc(S(=O)(=O)Nc2ccc(Cl)cc2)c1)c1ccc(=O)[nH]c1 | 0.33% (inactive)
30 | COc1ccc(-c2cn3ccc(C)cc3n2)cc1 | -3.72% (inactive)
31 | C=CCNC(=O)c1ccccc1NC(=O)c1ccc(Cl)c(S(=O)(=O)Nc2cccc(C)c2C)c1 | 2.11% (inactive)
32 | O=C(Nc1ccc(S(=O)(=O)N2CCCCCC2)cc1)c1c(F)cccc1F | -3.98% (inactive)
33 | CS/C(=C\C(=O)c1ccco1)Nc1ccccc1Cl | 0.03% (inactive)
34 | CC(C)=C1C2CCC1C1C(=O)N(NC(=O)c3ccco3)C(=O)C21 (stereo not given) | -4.39% (inactive)
35 | Cc1nc2ccc(NC(=O)C(F)(F)F)cc2o1 | 27.5% (active)
36 | Cc1nn(CC2CC2)c(=O)n1N(C)c1ncc(C(F)(F)F)cc1Cl | 0.5% (inactive)
37 | COc1ccc(-c2nc(CS(=O)CC(=O)NCc3ccccc3)c(C)o2)cc1OC (stereo not given) | 6.4% (inactive)
38 | COc1ccc(N2CC(C(=O)NCCN3C(=O)S/C(=C\c4cccnc4)C3=O)CC2=O)c(OC)c1 (stereo not given) | 101% (active)
39 | Cn1c(=O)cc(OCC(=O)N2CCN(c3ccccc3F)CC2)c2ccccc21 | -3.43% (inactive)
40 | COc1ccc(N2CCN(C3CC(=O)N(c4ccc5c(c4)OCCO5)C3=O)CC2)cc1 (stereo not given) | -4.31% (inactive)
41 | COC(=O)c1noc(C)c1-c1ccnn1C(=O)c1ccc(Cl)cc1 | -7.73% (inactive)
42 | CC(C)Oc1ccc(S(=O)(=O)N2CCOCC2)cc1NC(=O)C1CSC2(C)CCC(=O)N12 (stereo not given) | -1.2% (inactive)
43 | CCc1nnc(SCc2cccc(F)c2)nc1CC | 24.2% (active)
44 | CC(C)C(=O)N1CC(=O)Nc2ccc(F)cc2C1c1ccc(F)cc1 (stereo not given) | 4.93% (inactive)
45 | CC(C)C(=O)NC(=S)Nc1ccccc1F | 5.01% (inactive)
46 | Oc1ccc2ccccc2c1N=Nc1nccs1 | 2.91% (inactive)
47 | COC(=O)c1cc(S(=O)(=O)N2CCN(c3cc(C)ccc3C)CC2)c[nH]1 | -1.18% (inactive)
48 | Cc1nn(Cc2ccccc2)c2c1C(c1ccccc1)C(C#N)=C(N)O2 (stereo not given) | -0.16% (inactive)
49 | O=C(Cc1ccc2c(c1)CCCC2)Nc1ccccc1Cl | 1.33% (inactive)
50 | C[C@H](CO)N1C[C@H](C)[C@@H](CN(C)Cc2ccc(-c3ccccc3)cc2)Oc2ccc(NC(=O)Cn3cnnn3)cc2C1=O | -5.03% (inactive)
51 | O=C(Nc1ccc(N2CCOCC2)cc1)c1cccc(S(=O)(=O)N2CCOCC2)c1 | -3.19% (inactive)
52 | COc1cc2ccccc2cc1C(=O)Nc1ccc(N2CCOCC2)cc1 | 7.08% (inactive)
53 | O=C(O)CC(SCC(=O)Nc1ccc(Br)cc1)C(=O)O (stereo not given) | 1.63% (inactive)
54 | Cc1c(-c2nn(C)c(=O)c3ccccc23)oc2ccc(F)cc2c1=O | 35.8% (active)
55 | COc1cc(OC)c(C(=O)Nc2ccc(N(C)C)cc2)cc1OC | -1.49% (inactive)
